From the supplement of paper PMC11732987, “Enantioselective OTUD7B fragment discovery through chemoproteomics screening and high-throughput optimisation” (Communications Chemistry, 2025)
Unmarked numbers belong to inactive results.

Experiments:
Assay in all cases: log2 ratio of Biotin-Ahx-Ub-VS probe labelling (fragment/DMSO); higher = less target engagement (more negative = stronger competition), active = hit call of the paper (q ≤ 0.05, log2 ratio ≤ -1)
Conditions in all cases: compound concentration: 200 uM; treatment time: 3 h
OTUD6B = molecular target: T1, OTUD6B (UniProt Q8N6M0)
T1 sequence (whole entry): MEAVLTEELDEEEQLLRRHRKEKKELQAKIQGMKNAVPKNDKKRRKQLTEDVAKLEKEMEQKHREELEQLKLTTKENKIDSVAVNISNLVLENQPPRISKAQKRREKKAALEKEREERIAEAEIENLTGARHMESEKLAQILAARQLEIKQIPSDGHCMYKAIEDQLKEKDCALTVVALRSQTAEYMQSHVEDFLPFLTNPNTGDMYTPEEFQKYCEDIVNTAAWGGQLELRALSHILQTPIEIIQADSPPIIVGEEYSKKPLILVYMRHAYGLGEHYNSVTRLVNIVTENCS
Summary of the method: (§1)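 HEK293T lysate, 495 µg per sample in Tris/CHAPS/IGEPAL buffer with protease inhibitors, was treated in triplicate with fragment at 200 µM or vehicle for 3 h and then with Biotin-Ahx-Ub-VS at 0.5 µM final for 1 h. Labelled DUBs were NeutrAvidin-enriched, digested with LysC and trypsin, and run by diaPASEF LC-MS/MS. Spectronaut label-free quantities were global-median-normalised, and values are average log2 fragment/vehicle ratios by unpaired t-test on proteins with ≥2 unique peptides.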

OTUD7B = molecular target: T2, OTUD7B (UniProt Q6GQQ9)
T2 sequence (whole entry): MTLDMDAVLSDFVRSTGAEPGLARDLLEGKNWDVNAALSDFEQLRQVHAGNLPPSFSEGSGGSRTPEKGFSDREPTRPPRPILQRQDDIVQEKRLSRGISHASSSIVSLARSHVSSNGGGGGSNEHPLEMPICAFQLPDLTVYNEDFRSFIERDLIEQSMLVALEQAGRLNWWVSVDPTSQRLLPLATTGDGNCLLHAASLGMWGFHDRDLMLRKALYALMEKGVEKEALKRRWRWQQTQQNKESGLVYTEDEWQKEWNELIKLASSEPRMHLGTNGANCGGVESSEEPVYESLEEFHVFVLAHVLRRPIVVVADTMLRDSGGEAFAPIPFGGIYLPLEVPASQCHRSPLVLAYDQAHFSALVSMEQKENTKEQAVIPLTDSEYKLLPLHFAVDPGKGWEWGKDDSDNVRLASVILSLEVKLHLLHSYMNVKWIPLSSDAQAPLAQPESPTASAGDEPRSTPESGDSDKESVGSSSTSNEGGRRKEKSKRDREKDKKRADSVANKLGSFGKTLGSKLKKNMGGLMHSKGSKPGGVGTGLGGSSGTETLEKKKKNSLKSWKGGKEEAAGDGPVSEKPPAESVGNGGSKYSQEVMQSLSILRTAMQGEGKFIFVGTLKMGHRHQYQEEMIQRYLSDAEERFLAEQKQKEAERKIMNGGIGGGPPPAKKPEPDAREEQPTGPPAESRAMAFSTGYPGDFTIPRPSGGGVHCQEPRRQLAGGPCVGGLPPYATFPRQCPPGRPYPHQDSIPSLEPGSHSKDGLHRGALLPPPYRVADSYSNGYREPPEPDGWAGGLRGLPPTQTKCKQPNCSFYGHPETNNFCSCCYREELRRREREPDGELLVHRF
Summary of the method: as §1

PRPF8 = PRPF8 (UniProt Q6P2Q9)
Summary of the method: as §1

PSMD7 = molecular target: T3, PSMD7 (UniProt P51665)
T3 sequence (whole entry): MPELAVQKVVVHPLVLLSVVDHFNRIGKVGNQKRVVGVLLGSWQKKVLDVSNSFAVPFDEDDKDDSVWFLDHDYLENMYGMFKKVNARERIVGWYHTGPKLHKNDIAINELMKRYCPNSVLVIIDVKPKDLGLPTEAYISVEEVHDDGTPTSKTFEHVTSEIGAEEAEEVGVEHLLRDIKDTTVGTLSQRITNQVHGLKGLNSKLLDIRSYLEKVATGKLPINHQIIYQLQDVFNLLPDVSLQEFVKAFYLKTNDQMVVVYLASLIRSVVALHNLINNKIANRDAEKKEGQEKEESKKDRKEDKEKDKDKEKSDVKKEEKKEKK
Summary of the method: as §1

UCHL1 = UCHL1 (UniProt P09936)
UCHL1, sequence (P09936 whole entry, looked up): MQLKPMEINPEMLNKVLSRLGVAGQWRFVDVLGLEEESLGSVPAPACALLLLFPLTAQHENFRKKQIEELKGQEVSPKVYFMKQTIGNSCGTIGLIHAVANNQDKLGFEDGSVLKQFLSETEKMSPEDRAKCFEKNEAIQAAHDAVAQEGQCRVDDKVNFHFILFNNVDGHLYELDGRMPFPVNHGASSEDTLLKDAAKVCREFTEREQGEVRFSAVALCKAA
Summary of the method: as §1

UCHL3 = molecular target: T4, UCHL3 (UniProt P15374)
T4 sequence (whole entry): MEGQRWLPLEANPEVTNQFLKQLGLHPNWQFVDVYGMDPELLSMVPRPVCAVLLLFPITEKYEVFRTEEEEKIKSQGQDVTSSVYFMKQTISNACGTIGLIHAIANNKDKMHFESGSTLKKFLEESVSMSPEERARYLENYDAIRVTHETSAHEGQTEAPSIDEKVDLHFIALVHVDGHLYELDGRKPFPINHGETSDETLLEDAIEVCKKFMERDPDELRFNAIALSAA
Summary of the method: as §1

UCHL5 = molecular target: T5, UCHL5 (UniProt Q9Y5K5)
T5 sequence (whole entry): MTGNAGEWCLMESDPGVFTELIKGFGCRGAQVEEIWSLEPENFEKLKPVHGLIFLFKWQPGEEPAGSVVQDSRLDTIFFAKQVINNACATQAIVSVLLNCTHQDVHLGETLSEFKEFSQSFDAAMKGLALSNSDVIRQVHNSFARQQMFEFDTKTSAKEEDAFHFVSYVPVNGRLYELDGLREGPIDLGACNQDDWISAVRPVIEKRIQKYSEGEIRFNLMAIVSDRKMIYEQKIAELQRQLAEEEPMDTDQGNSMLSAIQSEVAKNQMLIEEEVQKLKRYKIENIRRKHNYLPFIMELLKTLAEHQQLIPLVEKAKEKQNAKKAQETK
Summary of the method: as §1

USP10 = USP10 (UniProt Q14694)
USP10, sequence (Q14694 whole entry): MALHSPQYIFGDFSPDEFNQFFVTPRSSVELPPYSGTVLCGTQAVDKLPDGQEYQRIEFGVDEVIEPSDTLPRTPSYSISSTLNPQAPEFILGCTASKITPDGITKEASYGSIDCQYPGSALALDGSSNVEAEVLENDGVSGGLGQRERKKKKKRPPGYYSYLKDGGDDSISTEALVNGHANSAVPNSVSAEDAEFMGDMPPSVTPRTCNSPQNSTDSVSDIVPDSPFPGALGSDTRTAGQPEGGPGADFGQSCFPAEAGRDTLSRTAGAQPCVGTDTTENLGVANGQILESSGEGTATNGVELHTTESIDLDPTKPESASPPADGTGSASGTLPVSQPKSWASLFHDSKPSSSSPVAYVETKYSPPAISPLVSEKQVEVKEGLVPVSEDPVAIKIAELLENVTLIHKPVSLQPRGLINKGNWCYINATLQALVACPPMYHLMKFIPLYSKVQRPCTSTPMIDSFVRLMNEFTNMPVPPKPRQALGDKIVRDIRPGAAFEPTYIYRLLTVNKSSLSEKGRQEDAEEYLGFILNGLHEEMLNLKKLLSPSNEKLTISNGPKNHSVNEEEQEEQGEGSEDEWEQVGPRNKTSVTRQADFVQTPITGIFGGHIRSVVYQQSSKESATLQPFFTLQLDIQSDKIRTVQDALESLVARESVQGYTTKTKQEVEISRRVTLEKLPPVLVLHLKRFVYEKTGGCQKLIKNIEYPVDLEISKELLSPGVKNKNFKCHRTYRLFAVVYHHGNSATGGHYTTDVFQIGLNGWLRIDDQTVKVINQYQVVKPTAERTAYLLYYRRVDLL
Summary of the method: as §1

USP15 = molecular target: T6, USP15 (UniProt Q9Y4E8)
T6 sequence (whole entry): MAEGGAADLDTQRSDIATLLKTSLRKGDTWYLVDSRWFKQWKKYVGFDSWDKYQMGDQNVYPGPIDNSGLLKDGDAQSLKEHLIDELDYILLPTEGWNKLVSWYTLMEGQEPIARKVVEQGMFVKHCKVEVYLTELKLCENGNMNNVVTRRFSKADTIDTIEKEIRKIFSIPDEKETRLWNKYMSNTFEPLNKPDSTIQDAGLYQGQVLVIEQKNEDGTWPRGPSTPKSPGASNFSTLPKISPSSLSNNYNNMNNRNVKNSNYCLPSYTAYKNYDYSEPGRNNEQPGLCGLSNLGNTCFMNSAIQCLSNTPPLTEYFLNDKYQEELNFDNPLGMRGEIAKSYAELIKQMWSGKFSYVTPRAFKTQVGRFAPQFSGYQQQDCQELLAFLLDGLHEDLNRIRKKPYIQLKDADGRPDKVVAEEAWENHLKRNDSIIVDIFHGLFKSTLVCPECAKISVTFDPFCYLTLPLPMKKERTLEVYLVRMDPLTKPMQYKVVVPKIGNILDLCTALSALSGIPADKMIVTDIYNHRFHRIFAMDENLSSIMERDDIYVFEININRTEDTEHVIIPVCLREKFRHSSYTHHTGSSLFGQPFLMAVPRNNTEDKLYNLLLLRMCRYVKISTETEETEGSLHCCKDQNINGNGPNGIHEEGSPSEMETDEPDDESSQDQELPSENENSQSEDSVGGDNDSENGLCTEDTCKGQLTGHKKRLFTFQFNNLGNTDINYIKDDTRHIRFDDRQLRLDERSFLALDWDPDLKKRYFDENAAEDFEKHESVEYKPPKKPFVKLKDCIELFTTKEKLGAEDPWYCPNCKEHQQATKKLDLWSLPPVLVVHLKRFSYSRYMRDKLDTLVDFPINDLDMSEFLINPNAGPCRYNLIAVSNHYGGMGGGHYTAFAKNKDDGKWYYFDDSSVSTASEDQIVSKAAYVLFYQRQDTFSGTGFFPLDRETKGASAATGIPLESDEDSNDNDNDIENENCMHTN
Summary of the method: as §1

USP16 = USP16 (UniProt Q9Y5T5)
USP16, sequence (Q9Y5T5 whole entry, looked up): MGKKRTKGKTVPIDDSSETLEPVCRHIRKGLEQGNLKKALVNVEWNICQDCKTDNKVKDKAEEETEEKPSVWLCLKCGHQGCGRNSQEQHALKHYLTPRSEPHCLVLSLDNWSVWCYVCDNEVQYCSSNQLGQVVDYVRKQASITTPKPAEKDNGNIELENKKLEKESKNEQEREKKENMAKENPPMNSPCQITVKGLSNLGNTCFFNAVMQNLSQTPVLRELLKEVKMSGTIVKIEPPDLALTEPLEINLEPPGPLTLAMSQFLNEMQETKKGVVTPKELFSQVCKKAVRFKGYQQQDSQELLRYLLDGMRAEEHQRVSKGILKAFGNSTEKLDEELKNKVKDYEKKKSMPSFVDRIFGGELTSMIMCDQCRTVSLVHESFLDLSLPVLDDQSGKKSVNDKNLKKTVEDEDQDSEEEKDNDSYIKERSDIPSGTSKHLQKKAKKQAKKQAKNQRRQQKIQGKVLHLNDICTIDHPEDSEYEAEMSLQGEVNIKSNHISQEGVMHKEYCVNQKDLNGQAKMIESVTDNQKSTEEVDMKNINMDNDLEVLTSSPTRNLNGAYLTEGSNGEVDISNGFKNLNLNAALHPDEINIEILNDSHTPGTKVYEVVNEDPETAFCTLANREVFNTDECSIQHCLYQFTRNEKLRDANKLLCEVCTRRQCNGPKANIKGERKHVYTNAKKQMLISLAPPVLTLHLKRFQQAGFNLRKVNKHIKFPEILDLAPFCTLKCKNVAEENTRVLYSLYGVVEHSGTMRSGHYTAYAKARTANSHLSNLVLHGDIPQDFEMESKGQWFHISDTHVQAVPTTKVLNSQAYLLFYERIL
Summary of the method: as §1

In the case of `O=C(CCl)Nc1ccc(N2CCCC2=O)cc1`, the “log2 ratio of Biotin-Ahx-Ub-VS probe labelling” value (“log2 ratio” below) (OTUD6B) is reported as 0.116, the “log2 ratio” value (OTUD7B) is reported as -0.359 and the “log2 ratio” value (PRPF8) is reported as 0.162. For the same compound, the “log2 ratio” value (PSMD7) was -0.145, the “log2 ratio” value (UCHL1) was -1.1 (active) and the “log2 ratio” value (UCHL3) was 0.206. The “log2 ratio” value (UCHL5) was -0.098, the “log2 ratio” value (USP10) was -0.0139 and the “log2 ratio” value (USP15) was 0.104. For the same compound, the “log2 ratio” value (USP16) was 0.0122.
